# Assay results taken from article PMC7862700, “An all-to-all approach to the identification of sequence-specific readers for epigenetic DNA modifications on cytosine”.
# Target: T1, ELF5 (Homo sapiens, UniProt Q9UKW6-2 1-255)
# T1 sequence: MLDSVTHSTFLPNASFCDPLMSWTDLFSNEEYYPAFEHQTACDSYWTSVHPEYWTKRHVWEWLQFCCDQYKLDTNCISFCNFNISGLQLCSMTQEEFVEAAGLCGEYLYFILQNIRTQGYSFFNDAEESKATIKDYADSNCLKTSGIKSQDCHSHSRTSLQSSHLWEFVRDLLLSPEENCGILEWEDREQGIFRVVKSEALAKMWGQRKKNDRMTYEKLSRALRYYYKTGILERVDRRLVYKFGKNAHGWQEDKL
# Experiment: DAPPL (digital affinity profiling via proximity ligation, sequencing); 10 mM Tris-HCl pH 7.5, 50 mM NaCl, 1 mM DTT, 4% glycerol, room temperature, 30 min; GST-TFs on glutathione beads, 16-mer random dsDNA library, 0.1% formaldehyde crosslink after washing; high values mean tight binding
# Details: protein: recombinant; tags: N-terminal GST; dsDNA, one strand shown
# Method in brief: (§1)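 Binding signal is each hexamer's read frequency for a factor divided by its frequency in the tag-only sample. The factors were GST-fused human transcription factors from yeast, captured on glutathione beads, DNA-barcoded and pooled with that sample. Pools were incubated with 200 nmole of a random double-stranded 16-mer DNA library in Tris/NaCl/DTT/glycerol buffer at room temperature for 30 min, then washed, crosslinked with 0.1% formaldehyde, proximity-ligated with BsaI/T4 ligase (1 h, 37 °C), PCR-amplified and sequenced on an Illumina NextSeq500.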
row,Sequence,binding signal
1,ATGCTA,"1.28 fold enrichment (6-mer frequency, TF over GST control)"
2,TTATGT,"1.23 fold enrichment (6-mer frequency, TF over GST control)"
3,TCTTGA,"1.3 fold enrichment (6-mer frequency, TF over GST control)"
4,ATGCTT,"1.38 fold enrichment (6-mer frequency, TF over GST control)"
5,CATCCT,"2.13 fold enrichment (6-mer frequency, TF over GST control)"
6,ACTGAT,"1.22 fold enrichment (6-mer frequency, TF over GST control)"
7,TTACTC,"1.21 fold enrichment (6-mer frequency, TF over GST control)"
8,TTGCCC,"1.22 fold enrichment (6-mer frequency, TF over GST control)"
9,ACGTCC,"1.77 fold enrichment (6-mer frequency, TF over GST control)"
10,AATGTT,"1.62 fold enrichment (6-mer frequency, TF over GST control)"
11,AATAGT,"1.18 fold enrichment (6-mer frequency, TF over GST control)"
12,CCAATC,"1.16 fold enrichment (6-mer frequency, TF over GST control)"
13,GTATCC,"2.1 fold enrichment (6-mer frequency, TF over GST control)"
14,ACAATT,"1.32 fold enrichment (6-mer frequency, TF over GST control)"
15,TTCTTT,"1.13 fold enrichment (6-mer frequency, TF over GST control)"
16,TAAAAC,"1.12 fold enrichment (6-mer frequency, TF over GST control)"
17,TCCTTC,"3.06 fold enrichment (6-mer frequency, TF over GST control)"
18,TTCGTA,"1.3 fold enrichment (6-mer frequency, TF over GST control)"
19,TAGCTA,"1.16 fold enrichment (6-mer frequency, TF over GST control)"
20,TATTTG,"1.4 fold enrichment (6-mer frequency, TF over GST control)"

# Target: T2, ETV3 (Homo sapiens, UniProt P41162-2 1-143)
# T2 sequence: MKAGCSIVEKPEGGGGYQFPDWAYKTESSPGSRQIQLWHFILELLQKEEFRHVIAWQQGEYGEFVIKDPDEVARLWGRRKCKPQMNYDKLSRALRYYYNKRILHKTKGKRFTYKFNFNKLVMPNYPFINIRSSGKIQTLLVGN
# Experiment: as above
# Details: protein: recombinant; tags: N-terminal GST; dsDNA, one strand shown
# Method in brief: as §1
row,Sequence,binding signal
1,ATTGAT,"1.33 fold enrichment (6-mer frequency, TF over GST control)"
2,CATCTA,"1.05 fold enrichment (6-mer frequency, TF over GST control)"
3,CTGATT,"1.17 fold enrichment (6-mer frequency, TF over GST control)"
4,CGAATA,"1.21 fold enrichment (6-mer frequency, TF over GST control)"
5,AAGAAA,"1.16 fold enrichment (6-mer frequency, TF over GST control)"
6,AGTATT,"1.19 fold enrichment (6-mer frequency, TF over GST control)"
7,TAAATG,"1.31 fold enrichment (6-mer frequency, TF over GST control)"
8,TTTTGT,"1.34 fold enrichment (6-mer frequency, TF over GST control)"
9,TCTGCT,"1.32 fold enrichment (6-mer frequency, TF over GST control)"
10,TTGAAA,"1.17 fold enrichment (6-mer frequency, TF over GST control)"
11,ACAATA,"1.21 fold enrichment (6-mer frequency, TF over GST control)"
12,CCTAAG,"1.06 fold enrichment (6-mer frequency, TF over GST control)"
13,CTCAAT,"1.2 fold enrichment (6-mer frequency, TF over GST control)"
14,TACATA,"1.21 fold enrichment (6-mer frequency, TF over GST control)"
15,TATTTT,"1.39 fold enrichment (6-mer frequency, TF over GST control)"
16,TTAATG,"1.21 fold enrichment (6-mer frequency, TF over GST control)"
17,ATCGAT,"1.15 fold enrichment (6-mer frequency, TF over GST control)"
18,TCCATT,"1.37 fold enrichment (6-mer frequency, TF over GST control)"
19,CGTTAA,"1.21 fold enrichment (6-mer frequency, TF over GST control)"
20,TCTAGC,"1.32 fold enrichment (6-mer frequency, TF over GST control)"

row,Sequence,binding signal
1,ATGCTA,"1.28 fold enrichment (6-mer frequency, TF over GST control)"
2,TTATGT,"1.34 fold enrichment (6-mer frequency, TF over GST control)"
3,TCTTGA,"1.18 fold enrichment (6-mer frequency, TF over GST control)"
4,ATGCTT,"1.31 fold enrichment (6-mer frequency, TF over GST control)"
5,CATCCT,"1.86 fold enrichment (6-mer frequency, TF over GST control)"
6,ACTGAT,"1.25 fold enrichment (6-mer frequency, TF over GST control)"
7,TTACTC,"1.29 fold enrichment (6-mer frequency, TF over GST control)"
8,TTGCCC,"1.35 fold enrichment (6-mer frequency, TF over GST control)"
9,ACGTCC,"1.61 fold enrichment (6-mer frequency, TF over GST control)"
10,AATGTT,"1.61 fold enrichment (6-mer frequency, TF over GST control)"
11,AATAGT,"1.3 fold enrichment (6-mer frequency, TF over GST control)"
12,CCAATC,"1.15 fold enrichment (6-mer frequency, TF over GST control)"
13,GTATCC,"2.03 fold enrichment (6-mer frequency, TF over GST control)"
14,ACAATT,"1.27 fold enrichment (6-mer frequency, TF over GST control)"
15,TTCTTT,"1.2 fold enrichment (6-mer frequency, TF over GST control)"
16,TAAAAC,"1.24 fold enrichment (6-mer frequency, TF over GST control)"
17,TCCTTC,"2.21 fold enrichment (6-mer frequency, TF over GST control)"
18,TTCGTA,"1.44 fold enrichment (6-mer frequency, TF over GST control)"
19,TAGCTA,"1.18 fold enrichment (6-mer frequency, TF over GST control)"
20,TATTTG,"1.47 fold enrichment (6-mer frequency, TF over GST control)"

# Target: ETV6 (Homo sapiens, UniProt P41212 1-452)
# Experiment: as above
# Details: protein: recombinant; tags: N-terminal GST; dsDNA, one strand shown
# Method in brief: as §1
# Sequence of ETV6 (P41212 whole entry): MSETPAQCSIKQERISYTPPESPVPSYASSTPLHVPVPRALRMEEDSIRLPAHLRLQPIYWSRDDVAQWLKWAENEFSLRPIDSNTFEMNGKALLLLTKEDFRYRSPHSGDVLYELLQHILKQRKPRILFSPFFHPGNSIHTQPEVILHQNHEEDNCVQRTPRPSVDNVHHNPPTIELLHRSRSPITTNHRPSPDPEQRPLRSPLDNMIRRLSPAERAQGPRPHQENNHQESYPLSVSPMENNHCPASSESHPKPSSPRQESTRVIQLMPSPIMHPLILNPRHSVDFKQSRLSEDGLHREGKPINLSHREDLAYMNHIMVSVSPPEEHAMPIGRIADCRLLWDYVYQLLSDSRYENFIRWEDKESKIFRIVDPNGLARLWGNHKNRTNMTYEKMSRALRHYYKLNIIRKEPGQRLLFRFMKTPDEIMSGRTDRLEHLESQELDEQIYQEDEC
row,Sequence,binding signal
1,ATTGAT,"1.24 fold enrichment (6-mer frequency, TF over GST control)"
2,CATCTA,"1.15 fold enrichment (6-mer frequency, TF over GST control)"
3,CTGATT,"1.17 fold enrichment (6-mer frequency, TF over GST control)"
4,CGAATA,"1.18 fold enrichment (6-mer frequency, TF over GST control)"
5,AAGAAA,"1.22 fold enrichment (6-mer frequency, TF over GST control)"
6,AGTATT,"1.32 fold enrichment (6-mer frequency, TF over GST control)"
7,TAAATG,"1.31 fold enrichment (6-mer frequency, TF over GST control)"
8,TTTTGT,"1.24 fold enrichment (6-mer frequency, TF over GST control)"
9,TCTGCT,"1.18 fold enrichment (6-mer frequency, TF over GST control)"
10,TTGAAA,"1.09 fold enrichment (6-mer frequency, TF over GST control)"
11,ACAATA,"1.18 fold enrichment (6-mer frequency, TF over GST control)"
12,CCTAAG,"1.11 fold enrichment (6-mer frequency, TF over GST control)"
13,CTCAAT,"1.23 fold enrichment (6-mer frequency, TF over GST control)"
14,TACATA,"1.21 fold enrichment (6-mer frequency, TF over GST control)"
15,TATTTT,"1.36 fold enrichment (6-mer frequency, TF over GST control)"
16,TTAATG,"1.19 fold enrichment (6-mer frequency, TF over GST control)"
17,ATCGAT,"1.11 fold enrichment (6-mer frequency, TF over GST control)"
18,TCCATT,"1.29 fold enrichment (6-mer frequency, TF over GST control)"
19,CGTTAA,"1.16 fold enrichment (6-mer frequency, TF over GST control)"
20,TCTAGC,"1.22 fold enrichment (6-mer frequency, TF over GST control)"

row,Sequence,binding signal
1,ATGCTA,"1.27 fold enrichment (6-mer frequency, TF over GST control)"
2,TTATGT,"1.43 fold enrichment (6-mer frequency, TF over GST control)"
3,TCTTGA,"1.24 fold enrichment (6-mer frequency, TF over GST control)"
4,ATGCTT,"1.3 fold enrichment (6-mer frequency, TF over GST control)"
5,CATCCT,"1.65 fold enrichment (6-mer frequency, TF over GST control)"
6,ACTGAT,"1.2 fold enrichment (6-mer frequency, TF over GST control)"
7,TTACTC,"1.27 fold enrichment (6-mer frequency, TF over GST control)"
8,TTGCCC,"1.23 fold enrichment (6-mer frequency, TF over GST control)"
9,ACGTCC,"1.74 fold enrichment (6-mer frequency, TF over GST control)"
10,AATGTT,"1.63 fold enrichment (6-mer frequency, TF over GST control)"
11,AATAGT,"1.34 fold enrichment (6-mer frequency, TF over GST control)"
12,CCAATC,"1.15 fold enrichment (6-mer frequency, TF over GST control)"
13,GTATCC,"1.79 fold enrichment (6-mer frequency, TF over GST control)"
14,ACAATT,"1.25 fold enrichment (6-mer frequency, TF over GST control)"
15,TTCTTT,"1.14 fold enrichment (6-mer frequency, TF over GST control)"
16,TAAAAC,"1.16 fold enrichment (6-mer frequency, TF over GST control)"
17,TCCTTC,"2.31 fold enrichment (6-mer frequency, TF over GST control)"
18,TTCGTA,"1.3 fold enrichment (6-mer frequency, TF over GST control)"
19,TAGCTA,"1.28 fold enrichment (6-mer frequency, TF over GST control)"
20,TATTTG,"1.45 fold enrichment (6-mer frequency, TF over GST control)"
